Reference: PubChem BioAssay (Tox21)
Records with an inconclusive call do not appear. Active and inactive are the calls of the source. Unless noted, the call rests on the fitted dose curve; in most records, active means well fitted curve in the direction sought with a large enough effect in the repeat runs; inconclusive means weak or mixed curves; inactive means no such curve, though single readings can be large; an effect the other way counts as inactive or inconclusive.

Columns and labels:
[1] = qHTS assay to identify small molecule agonists of the vitamin D receptor (VDR) signaling pathway - cell viability counter screen (AID 743224); further: nearly all actives have a fitted effect of over 50% in size
In short: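 Viability is measured in the same wells as the VDR-bla reporter assay: after 16 h compound treatment and 2 h substrate loading, CellTiter-Glo is added and luminescence read 30 min later.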

[2] = qHTS assay to identify small molecule agonists of the NFkB signaling pathway (AID 1159509; active means well fitted curve in the direction sought with a large enough effect in the signal ratio in the repeat runs, not every such curve was filed as active; the % refers to the signal ratio)
In short: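 ME-180 NFkB-bla, 2,000 cells/well, overnight plating; cpd pinned in DMSO, 5 h 37 C; B/G FRET substrate 1.5 h RT; ex 405, em 460/530 nm.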

[3] = qHTS assay to identify small molecule agonists of the endoplasmic reticulum stress response signaling pathway (AID 1159516; active means well fitted activation curve with a large enough effect in the signal ratio in the repeat runs, not every such curve was filed as active; the % refers to the signal ratio)
In short: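 Tox21 10K library screened in quantitative HTS format on ESRE-bla HeLa cells, a beta-lactamase reporter under ER stress response element control; 5 hr treatment, FRET read.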

[4] = qHTS assay to identify small molecule agonists of the endoplasmic reticulum stress response signaling pathway - cell viability counter screen (AID 1159517; calls by dose curve; further: nearly all actives have a fitted effect of over 50% in size)
In short: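 ESRE-bla HeLa cells, 1,500 per well, seeded overnight then treated with compounds for 5 hr at 37 C. After the beta-lactamase read, viability in the same wells is measured by CellTiter-Glo luminescence after 30 min at room temperature.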

[5] = qHTS assay to identify small molecule antagonists of the retinoid-related orphan receptor gamma (ROR-gamma) signaling pathway - cell viability counter screen (AID 1159520); further: nearly all actives have a fitted effect of over 50% in size
In short: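 Tet-on ROR gamma CHO cells were given compounds for 2 hr, then doxycycline hyclate at 1 uM final, and incubated 16 hr at 37 C. Viability was measured as ATP content by CellTiter-Glo luminescence.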

[6] = target: Nuclear receptor ROR-gamma (Homo sapiens) (UniProt P51449); assay: qHTS assay to identify small molecule antagonists of the retinoid-related orphan receptor gamma (ROR-gamma) signaling pathway (AID 1159521; further: nearly all actives have a fitted effect of over 50% in size; further: potency means the concentration at half of the fitted maximal effect)
In short: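 Luminescence readout (ONE-Glo, 30 min RT) after 16 h doxycycline induction; loss of signal scored as antagonism. CHO cells with TET-inducible RORγ and RORE-LUC reporter; compounds added 2 h before 1 uM final doxycycline.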

[7] = qHTS assay to identify small molecule agonists of the AP-1 signaling pathway - cell viability counter screen (AID 1159525; calls by dose curve; further: nearly all actives have a fitted effect of over 55% in size)
In short: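 AP-1-bla ME-180 cells in Opti-MEM with 0.5% dialyzed FBS, compound exposure 5 h at 37 C in 15-point titration. Viability read in the same wells as ATP content by CellTiter-Glo luminescence, normalised to tetra-n-octylammonium bromide and DMSO controls.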

[8] = qHTS assay to identify small molecule agonists of the AP-1 signaling pathway (AID 1159526; calls by dose curve)
[9] = target: Retinoic acid receptor RXR-alpha (Homo sapiens) (UniProt P19793); assay: qHTS assay to identify small molecule agonists of the RXR signaling pathway (AID 1159527; calls by dose curve; further: nearly all actives have a fitted effect of over 35% in size)
Chain of Retinoic acid receptor RXR-alpha (Homo sapiens) (P19793 whole entry, looked up): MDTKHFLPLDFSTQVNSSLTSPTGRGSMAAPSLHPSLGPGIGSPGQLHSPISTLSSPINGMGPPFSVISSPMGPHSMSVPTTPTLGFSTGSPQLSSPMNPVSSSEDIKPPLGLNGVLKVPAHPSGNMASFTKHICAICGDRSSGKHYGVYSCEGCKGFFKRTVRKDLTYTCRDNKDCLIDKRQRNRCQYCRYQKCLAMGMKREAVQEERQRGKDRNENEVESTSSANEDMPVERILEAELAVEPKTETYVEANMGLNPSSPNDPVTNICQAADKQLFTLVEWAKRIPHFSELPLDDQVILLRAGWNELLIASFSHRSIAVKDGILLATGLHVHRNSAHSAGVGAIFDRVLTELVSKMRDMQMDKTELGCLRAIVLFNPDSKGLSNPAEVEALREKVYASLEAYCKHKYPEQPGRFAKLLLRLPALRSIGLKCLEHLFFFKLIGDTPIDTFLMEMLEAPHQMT
In short: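 Agonist mode; 9-cis retinoic acid positive control. HEK 293T UAS-bla reporter cells, 2% charcoal-stripped FBS, 16 hr compound exposure at 37 C/5% CO2. LiveBLAzer B/G FRET substrate 2 hr RT; ex 405, em 460/530 nm.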

[10] = qHTS assay to identify small molecule agonists of the RXR signaling pathway - cell viability counter screen (AID 1159529); further: nearly all actives have a fitted effect of over 50% in size; further: potency means the concentration at half of the fitted maximal effect
In short: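 Luminescence from CellTiter-Glo (30 min, RT) measured viability in the same wells as the beta-lactamase reporter readout. Cells: GeneBLAzer RXR-alpha HEK 293T, 2% charcoal-stripped FBS. Compound exposure 16 hr, 37 C.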

[11] = qHTS assay to identify small molecule antagonists of the retinoid acid receptor (RAR) signaling pathway - cell viability counter screen (AID 1159551); further: nearly all actives have a fitted effect of over 35% in size
In short: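 Cytotoxicity counter screen in C3RL4 cells: 6 h compound exposure with 1 uM retinol (final), viability from cellular ATP by luminescence.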

[12] = qHTS assay to identify small molecule agonists of the retinoic acid receptor (RAR) signaling pathway (AID 1159553); settings: C3RL4 RARE luciferase reporter, agonist, 6 h; activation: at 73.3 µM (top of the series); further: potency means the concentration at half of the fitted maximal effect
In short: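 Agonist activity was scored in C3RL4 cells bearing a retinoic acid response element luciferase construct. Cells were treated with compounds for 6 hr at 37 C, and luciferase signal was measured as luminescence.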

[13] = qHTS assay to identify small molecule antagonists of the vitamin D receptor (VDR) signaling pathway - cell viability counter screen (AID 743225); further: nearly all actives have a fitted effect of over 50% in size
In short: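 Viability counter screen run in the same wells as the beta-lactamase reporter assay: HEK 293T VDR-UAS-bla cells, 16 h compound exposure at 37C with 3 nM (final) 1-alpha,25-dihydroxyvitamin D3. CellTiter-Glo luminescence, 30 min, room temperature.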

[14] = qHTS assay to identify small molecule antagonists of the retinoic acid receptor (RAR) signaling pathway (AID 1159552; further: nearly all actives have a fitted effect of over 50% in size)
In short: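 Luminescence from a RARE luciferase reporter in C3RL4 cells served as read-out. Cells received compounds together with 1 uM final retinol and incubated 6 hr at 37 C before detection reagent was added for 30 min at room temperature.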

[15] = qHTS assay to identify small molecule agonists of the NFkB signaling pathway - cell viability counter screen (AID 1159515; calls by dose curve; further: nearly all actives have a fitted effect of over 55% in size)
In short: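 Multiplexed viability readout: after the 5 hr compound exposure and 1.5 hr FRET substrate step, CellTiter-Glo reagent went into the same NFkB-bla ME-180 wells; ATP luminescence was measured after 30 min at room temperature.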

[16] = qHTS assay to identify small molecule agonists of the estrogen related receptor (ERR) signaling pathway (AID 1224820)
In short: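 Cells: ERR line from NTP, 2,000/well. Pre-incubation 6 h, 37 C/5% CO2. Compound (DMSO) pin transfer, 18 h 37 C. One-Glo, 30 min RT, luminescence.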

[17] = qHTS assay to identify small molecule antagonists of the estrogen related receptor signaling pathway with the pleiotropic PPARgamma coactivator (PGC) cell viability counter screen (AID 1224822;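 further: viability read after 17.5 h compound exposure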)
In short: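 Seed PGC/ERR cells (2,000/well); incubate 6 h at 37 C/5% CO2; pin-transfer compounds in DMSO; incubate 17.5 h at 37 C; add CellTiter-Fluor; after 30 min read fluorescence.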

[18] = qHTS assay to identify small molecule agonists of the estrogen related receptor signaling pathway with the pleiotropic PPARgamma coactivator (PGC) (AID 1224823)
In short: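 Steps: plate PGC/ERR cells at 2,000 cells/well; incubate 6 h, 37 C/5% CO2; pin-transfer compounds (DMSO); incubate 18 h, 37 C; add One-Glo; 30 min RT; read luminescence.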

Measured: Potency

CCn1cc(C(=O)O)c(=O)c2cc(F)c(N3CCNCC3)cc21
inactive: [1] | [2] | [3] | [4] | [5] | [6] | [7] | [8] | [9] | [10] | [11] | [12]

C[C@H]1C[C@H](O)c2ccsc2S1(=O)=O
inactive: [1] | [13] | [2] | [3] | [4] | [5] | [6] | [7] | [8] | [9] | [10] | [11] | [14] | [12]

O[C@@H]1CO[C@H]2[C@@H]1OC[C@@H]2O
inactive: [1] | [13] | [2] | [3] | [4] | [5] | [6] | [7] | [8] | [9] | [10] | [11] | [14] | [12]

C=COCC(C)C
inactive: [1] | [2] | [3] | [4] | [5] | [6] | [7] | [8] | [9] | [10] | [11] | [14] | [12]

C[C@H]1c2cccc(O)c2C(O)=C2C(=O)[C@]3(O)C(O)=C(C(N)=O)C(=O)[C@@H](N(C)C)[C@@H]3[C@@H](O)[C@@H]21
active: [6] 29.8 µM
inactive: [1] | [13] | [2] | [15] | [10] | [11] | [16] | [17] | [18]

O=C(O)C[C@H](NC(=O)OCc1ccccc1)C(=O)O
inactive: [13] | [2] | [3] | [4] | [5] | [6] | [7] | [8] | [9] | [10] | [11] | [14] | [12]

Cc1ccccc1N=C(N)Nc1ccccc1C
inactive: [1] | [2] | [3] | [4] | [5] | [6] | [7] | [8] | [9] | [10] | [11] | [14] | [12]

CC1(C)S[C@@H]2[C@H](NC(=O)C(c3ccccc3)S(=O)(=O)O)C(=O)N2[C@H]1C(=O)O (some centres not stated)
inactive: [1] | [13] | [2] | [3] | [4] | [5] | [6] | [7] | [8] | [9] | [10] | [11] | [14] | [12]

CC(C)COCC(CN(Cc1ccccc1)c1ccccc1)N1CCCC1 (configuration not stated)
inactive: [2] | [15] | [17]
active: [6] 23.7 µM | [10] 19 µM

O=[N+]([O-])c1ccc(O/N=C/c2cc(Br)c(O)c(Br)c2)c([N+](=O)[O-])c1
inactive: [1] | [2] | [15] | [7] | [11]
active: [6] 6.82 µM

CN1C(=O)N(c2ccccc2Br)Cc2cnc(Nc3ccc4c(c3)OCC(CO)O4)nc21 (configuration not stated)
inactive: [2] | [15] | [9] | [12]
active: [6] 54.5 µM | [10] 0.245 µM

COc1ncnc(NS(=O)(=O)c2ccc(N)cc2)c1OC
inactive: [1] | [13] | [2] | [3] | [4] | [5] | [6] | [7] | [8] | [9] | [10] | [11] | [12]

CC(=O)OCC(=O)NCCCOc1cccc(CN2CCCCC2)c1
inactive: [1] | [13] | [2] | [3] | [4] | [5] | [6] | [7] | [8] | [9] | [10] | [11]

CCCCOc1ccc(OCCCN2CCOCC2)cc1
active: [12] 21.1 µM
inactive: [1] | [13] | [2] | [3] | [4] | [5] | [6] | [7] | [8] | [9] | [10] | [11] | [14]

CCC(OCCCOC)OC(C)=O (configuration not stated)
inactive: [1] | [13] | [2] | [3] | [4] | [5] | [6] | [7] | [8] | [9] | [10] | [11] | [14] | [12]

CCOC(=O)c1ccc(O)c(O)c1
inactive: [1] | [13] | [2] | [3] | [4] | [5] | [6] | [7] | [8] | [9] | [10] | [11] | [14] | [12]
